Consider seven compounds from PubChem BioAssay (NCATS).

For assay [1], the target named is Lysosomal acid glucosylceramidase (Homo sapiens) (UniProt P04062). Briefly: Glucocerebrosidase-p2 (AID 348; in the data active means potency below about 10 µM; further: potency means the concentration at half of the fitted maximal effect). Conditions: purified GBA, blue fluorogenic substrate, 40 min. In outline:
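Normal human glucocerebrosidase (0.2 nM) with blue fluorogenic substrate (80 uM final) in citrate/phosphate pH 5.9 with 10mM sodium taurocholate, 0.01% tween-20; 40 min RT, NaOH/glycine stop; fluorescence Ex 365/Em 440; AC50 from a titration from 0.6 nM upwards.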

For assay [2], the target named is Cytochrome P450 1A2 (Homo sapiens) (UniProt P05177). Briefly: p450-cyp1a2 (AID 410; calls by dose curve; further: potency means the concentration at half of the fitted maximal effect). As to conditions: recombinant CYP1A2, luciferin-ME demethylation, luminescence; series mostly up to 57 µM. In outline: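 20nM CYP1A2, 100uM Luciferin-ME (=Km), 100mM KPO4; cpd 10 min RT; +NADPH regen, 60 min RT; stop/detect 20 min; luminescence. Normalized to furafylline 57 uM = full inhibition.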
Cytochrome P450 1A2 (Homo sapiens), sequence (P05177 whole entry, looked up): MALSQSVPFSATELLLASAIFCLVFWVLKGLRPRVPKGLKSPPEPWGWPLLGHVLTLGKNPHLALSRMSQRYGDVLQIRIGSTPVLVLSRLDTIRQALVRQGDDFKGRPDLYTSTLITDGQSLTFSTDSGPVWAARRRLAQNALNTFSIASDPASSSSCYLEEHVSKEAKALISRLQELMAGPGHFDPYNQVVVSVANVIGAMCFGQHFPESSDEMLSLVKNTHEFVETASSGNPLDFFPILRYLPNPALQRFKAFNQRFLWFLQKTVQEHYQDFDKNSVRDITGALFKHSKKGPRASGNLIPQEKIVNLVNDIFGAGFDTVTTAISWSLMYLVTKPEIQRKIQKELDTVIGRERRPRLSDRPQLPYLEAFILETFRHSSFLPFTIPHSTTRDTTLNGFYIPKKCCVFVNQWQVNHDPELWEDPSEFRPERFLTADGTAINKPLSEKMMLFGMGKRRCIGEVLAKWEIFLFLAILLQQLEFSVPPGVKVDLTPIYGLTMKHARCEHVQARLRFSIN

Assay [3] is described as follows: NFAT Signaling Pathway (AID 444; active means well fitted curve in either direction with a large enough effect, not every such curve was filed as active;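 further: carbachol stimulus at about its EC50 of 1 µM final; on the % scale 0 is the no-effect control and ±100 the full control effect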). Conditions: Jurkat NFAT-bla M1, carbachol, beta-lactamase ratio, 5 h; at 7.69 µM (top of the series) unless noted. The gist of the method:
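Jurkat cells carrying an NFAT-driven β-lactamase reporter and co-transfected muscarinic M1 receptor were treated with compound plus carbachol (1 uM final, an EC50 level) for 5 h at 37 °C. CCF4 loading followed for 1 h at RT; 460/530 nm ratio gave %activity.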

Assay [4] is described as follows: Stat Signaling Pathway (AID 446; active means well fitted curve in either direction with a large enough effect, not every such curve was filed as active;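 further: ME-180 cervical cancer cells given 40 pM IL-6 alongside compound; SIE-controlled beta-lactamase reporter measured as 460/530 nm FRET emission ratio; on the % scale 0 is the no-effect control and ±100 the full control effect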). Conditions: ME-180 SIE beta-lactamase reporter, IL-6 stimulated, 5 h; at 7.69 µM (top of the series) unless noted. The gist of the method:
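Emission at 460 and 530 nm (excitation 405 nm) reports SIE-controlled beta-lactamase in ME-180 cells. Cells received compound with 40 pM IL-6 for 5 hrs at 37 C; data scaled between 300 pM IL-6 and 125 nM JAK-inhibitor controls.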

The target of assay [5] is Glucocorticoid receptor (Homo sapiens) (UniProt P04150). Briefly: GR-GFP Redistribution (AID 450;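 active means compounds whose dose series gives a full or clear partial fitted curve of increased nuclear translocation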; further: potency means the concentration at half of the fitted maximal effect). As to conditions: U2OS GR-GFP nuclear translocation, laser cytometry, 2 h.
Glucocorticoid receptor (Homo sapiens), sequence (P04150 whole entry, looked up): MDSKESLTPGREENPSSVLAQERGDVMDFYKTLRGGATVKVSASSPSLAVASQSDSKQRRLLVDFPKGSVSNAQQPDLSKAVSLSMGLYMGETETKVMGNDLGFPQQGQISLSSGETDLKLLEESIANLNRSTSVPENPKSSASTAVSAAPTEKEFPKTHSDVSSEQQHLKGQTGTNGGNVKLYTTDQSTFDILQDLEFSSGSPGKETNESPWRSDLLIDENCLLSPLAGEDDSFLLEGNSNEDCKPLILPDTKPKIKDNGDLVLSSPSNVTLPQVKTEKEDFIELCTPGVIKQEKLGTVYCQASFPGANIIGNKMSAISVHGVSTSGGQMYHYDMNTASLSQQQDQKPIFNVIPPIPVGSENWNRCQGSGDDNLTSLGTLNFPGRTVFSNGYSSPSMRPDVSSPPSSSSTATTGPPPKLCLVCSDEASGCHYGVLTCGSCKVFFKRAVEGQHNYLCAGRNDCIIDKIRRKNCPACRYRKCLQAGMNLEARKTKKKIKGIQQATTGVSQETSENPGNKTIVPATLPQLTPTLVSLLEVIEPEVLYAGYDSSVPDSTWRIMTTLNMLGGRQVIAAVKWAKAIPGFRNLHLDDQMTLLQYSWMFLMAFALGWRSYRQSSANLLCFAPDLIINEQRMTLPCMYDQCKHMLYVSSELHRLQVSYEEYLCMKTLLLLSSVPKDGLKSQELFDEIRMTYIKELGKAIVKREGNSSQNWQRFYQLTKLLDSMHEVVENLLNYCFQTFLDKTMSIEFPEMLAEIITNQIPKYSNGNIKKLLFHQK
The target is the same in assay [6]. Briefly: GR-EFC Redistribution (AID 451; calls by dose curve; further: potency means the concentration at half of the fitted maximal effect). As to conditions: CHO-K1 GR-EFC translocation, beta-gal luminescence, 2 h. The gist of the method:
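CHO-K1 cells stably expressing nuclear-localized β-gal enzyme acceptor and GR fused C-terminally to the enzyme donor fragment; ligand-driven nuclear translocation restores β-gal by complementation. Compounds titrated up to 46 uM final, 2 h at 37 °C; luminescence read.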

The target in assay [7] is Mitogen-activated protein kinase 10 (Mus musculus) (UniProt Q61831). Briefly: JNK3 AlphaScreen Assay (AID 530; active means well fitted curve in either direction with a large enough effect, not every such curve was filed as active;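 further: kinase came from lysate of stimulated human HepG2 cells; on the % scale 0 is the no-effect control and ±100 the full control effect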). As to conditions: JNK3 lysate, c-Jun phosphorylation; series mostly up to 57.1 µM. The gist of the method: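 Biotinylated GST-cJun(1-79) served as substrate for JNK3 in HepG2 lysates stimulated with IL-1beta and TNF-alpha. ATP was 10 uM final, pH 7.6. Ser73 phosphorylation was quantified by AlphaScreen (680 nm excitation).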

Assay [8] has as its target 3',5'-cyclic-AMP phosphodiesterase 4B (Homo sapiens) (UniProt Q07343). Briefly: qHTS Assay for Inhibitors of PDE-IV (AID 607; active means well fitted activation curve with a large enough effect in the main read-out, with a control signal flat, not every such curve was filed as active; further: % of control where 0% means no effect). As to conditions: HEK293 ACTOne CNG channel cells, membrane potential fluorescence; series mostly up to 22.9 µM. The gist of the method:
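The readout is membrane depolarisation from a cAMP-sensing CNG channel, detected with a potential dye at ex 535/em 590. Cells were HEK293-derived (endogenous PDE-IV) at 1000 cells/well, titrated up to 22.9 uM final.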
(Quantitative high-throughput screening tests each substance at several concentrations.)

Assay [9] has as its target Cytochrome P450 2C9 (Homo sapiens) (UniProt P11712). Briefly: qHTS Assay for Inhibitors and Substrates of Cytochrome P450 2C9 (AID 883). Further: nearly all actives have a fitted effect of over 60% in size. Further: potency means the concentration at half of the fitted maximal effect. As to conditions: recombinant CYP2C9, luciferin-H luminescence, 60 min; series mostly up to 57.1 µM. The gist of the method: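 Human CYP2C9 (10nM) hydroxylated Luciferin-H (100uM, at its KM) to luciferin in 25mM KPO4. Compound was preincubated 10 min at 37C, then NADPH regeneration started a 60 min reaction at 37C. Luminescence was read after detection reagent, normalized to 57uM sulphaphenazole.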

Assay [10] concerns the target Dual specificity protein kinase CLK4 (Homo sapiens) (UniProt Q9HAZ1). Briefly: qHTS Assay for Inhibitors of CDC-like Kinase 4 (ADP-FP Assay) (AID 1795). Further: on the % scale 0 is the no-effect control and ±100 the full control effect; nearly all actives have a fitted effect of over 60% in size. As to conditions: Transcreener ADP fluorescence polarization; series mostly up to 50 µM. The gist of the method: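 Recombinant human Clk4 (6.25 nM) phosphorylated RS repeat peptide (100 uM) with 1 uM ATP in Tris pH 7.5/MgCl2/EGTA/DTT/Triton buffer for one hour. ADP was quantified by Transcreener competitive fluorescence polarization against an ADP calibration curve.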

In assay [11] the target is Ubiquitin carboxyl-terminal hydrolase 1 (Homo sapiens) (UniProt O94782). Briefly: Inhibitors of USP1/UAF1: Pilot qHTS (AID 504865).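 Further: rhodamine fluorescence freed from ubiquitin-rhodamine substrate followed over time; top concentration of the series differs between compounds; on the % scale 0 is the no-effect control and ±100 the full control effect; nearly all actives have a fitted effect of over 35% in size.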 As to conditions: purified USP1/UAF1, Ub-rhodamine cleavage fluorescence; series mostly up to 54.9 µM. The gist of the method:
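USP1/UAF1 complex (1nM) preincubated with compound 15 min at room temperature, then Ub-Rho substrate (150nM final) added. Fluorescence read kinetically at 480/540 nm, 6 reads every 60 seconds. Buffer: 50mM HEPES pH 7.8, 0.5mM EDTA, 0.1 mg/ml BSA, 1mM TCEP, 0.01% Tween-20.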

The nature of assay [12]: Primary qHTS for small molecule stabilizers of the endoplasmic reticulum resident proteome: Secreted ER Calcium Modulated Protein (SERCaMP) assay (AID 1508630). Further: on the % scale 0 is the no-effect control and ±100 the full control effect. As to conditions: SH-SY5Y GLuc-SERCaMP (Gaussia luciferase released on ER calcium loss) secretion, thapsigargin, luminescence; series mostly up to 38.4 µM. In outline: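 The SH-SY5Y reporter protocol was run at 3 concentrations up to 38.3 uM (primary) or 11 concentrations (follow-up): 16 h compound, 100 nM thapsigargin for 4 h, then extracellular luciferase luminescence.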

Assay [13] in a line: AP1 Signaling Pathway (AID 357; active means well fitted curve in either direction with a large enough effect, not every such curve was filed as active). Conditions: ME-180 AP-1-bla reporter, EGF-induced, beta-lactamase ratio, 5 h; at 7.69 µM (top of the series) unless noted. The gist of the method: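 AP-1-bla ME-180 cells, Opti-MEM + 0.5% dialyzed FBS, plated overnight 37 °C. Cpd titration + EC50 EGF, 5 h 37 °C. CCF4 2.5 h RT; ex 405, em 460/530 ratio → %activity, AC50.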
The target in assay [14] is Cytochrome P450 3A4 (Homo sapiens) (UniProt P08684). Briefly: qHTS Assay for Activators of Cytochrome P450 3A4 (AID 885). Further: nearly all actives have a fitted effect of over 65% in size. As to conditions: recombinant CYP3A4, Luciferin-PPXE luminescence, 60 min; series mostly up to 57.1 µM. The gist of the method: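 Activators are scored by enhanced luminescence from CYP3A4 conversion of luciferin-PPXE (25uM, equal to KM) to luciferin, after 60 min at RT with an NADPH-regenerating system.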
Cytochrome P450 3A4 (Homo sapiens), sequence (P08684 whole entry, looked up): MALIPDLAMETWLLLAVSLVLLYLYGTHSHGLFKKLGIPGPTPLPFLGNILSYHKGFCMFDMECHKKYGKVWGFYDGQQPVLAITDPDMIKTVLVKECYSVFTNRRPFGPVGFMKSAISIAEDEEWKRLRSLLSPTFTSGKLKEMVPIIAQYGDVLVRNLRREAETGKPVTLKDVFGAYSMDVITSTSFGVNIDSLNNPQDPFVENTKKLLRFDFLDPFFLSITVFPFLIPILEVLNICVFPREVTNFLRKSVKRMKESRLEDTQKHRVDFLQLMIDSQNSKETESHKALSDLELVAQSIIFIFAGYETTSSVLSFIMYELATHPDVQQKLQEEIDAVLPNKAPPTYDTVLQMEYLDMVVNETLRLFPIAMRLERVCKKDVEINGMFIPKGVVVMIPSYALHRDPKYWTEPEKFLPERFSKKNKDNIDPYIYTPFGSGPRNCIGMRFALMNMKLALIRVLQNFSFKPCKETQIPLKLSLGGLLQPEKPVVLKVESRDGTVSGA

Assay [15] is described as follows: qHTS Assay for Identification of Small Molecule Agonists for Hypoxia Response Element Signaling Pathway (AID 914; active means well fitted activation curve with a large enough effect in the signal ratio, with a control signal flat, not every such curve was filed as active; the % refers to the signal ratio; further: % of control where 0% means no effect). As to conditions: ME-180 (cervical carcinoma) HRE-bla reporter, beta-lactamase ratio, CoCl2, 17 h; activation: active compounds read high. In outline:
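HRE-bla ME-180 cells, overnight plating in Opti-MEM with 0.5% dialyzed FBS; cpd titration + EC50 CoCl2, 17 h, 37 degrees Celsius; CCF4 2.5 h RT; 460/530 nm ratio; AC50.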

Assay [16] has as its target Cytochrome P450 3A4 (Homo sapiens) (UniProt P08684). Briefly: qHTS Assay for Inhibitors and Substrates of Cytochrome P450 3A4 (AID 884). Further: potency means the concentration at half of the fitted maximal effect; nearly all actives have a fitted effect of over 50% in size. Conditions: recombinant CYP3A4, Luciferin-PPXE luminescence; series mostly up to 57.1 µM. In outline:
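Luminescent readout of luciferin produced by CYP3A4 (20 nM) dealkylation of Luciferin-PPXE, 25 uM (its KM). NADPH-driven reaction ran 60 min at RT after 10 min compound preincubation; data scaled to 57 uM ketoconazole as 100% inhibition.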

The target of assay [17] is Cytochrome P450 2C19 (Homo sapiens) (UniProt P33261). Briefly: qHTS Assay for Inhibitors and Substrates of Cytochrome P450 2C19 (AID 899). Further: potency means the concentration at half of the fitted maximal effect; nearly all actives have a fitted effect of over 60% in size. As to conditions: recombinant CYP2C19, luciferin-H EGE luminescence; series mostly up to 57.1 µM. In outline: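 Human CYP2C19 (5nM) with Luciferin-H EGE at 10uM (its KM) in 50mM KPO4 was preincubated with compound for 10 min at 37C. NADPH regeneration started a 60 min 37C reaction. Luciferin was read by luminescence, normalized to 57uM ketoconazole.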

SMILES strings stand for the structures. A number with no mark means an inactive call. Records with an inconclusive call do not appear. Activity calls are given as the source filed them. Unless noted, the call rests on the fitted dose curve; in most records, active means well fitted curve in the direction sought with a large enough effect; inconclusive means small, poorly fitted or top-dose-only effect, or another doubt; inactive means no such curve, though single readings can be large; an effect the other way counts as inactive or inconclusive. Bounds are passed on as bounds.

3',5'-cyclic-AMP phosphodiesterase 4B (Homo sapiens), sequence (Q07343 whole entry, looked up): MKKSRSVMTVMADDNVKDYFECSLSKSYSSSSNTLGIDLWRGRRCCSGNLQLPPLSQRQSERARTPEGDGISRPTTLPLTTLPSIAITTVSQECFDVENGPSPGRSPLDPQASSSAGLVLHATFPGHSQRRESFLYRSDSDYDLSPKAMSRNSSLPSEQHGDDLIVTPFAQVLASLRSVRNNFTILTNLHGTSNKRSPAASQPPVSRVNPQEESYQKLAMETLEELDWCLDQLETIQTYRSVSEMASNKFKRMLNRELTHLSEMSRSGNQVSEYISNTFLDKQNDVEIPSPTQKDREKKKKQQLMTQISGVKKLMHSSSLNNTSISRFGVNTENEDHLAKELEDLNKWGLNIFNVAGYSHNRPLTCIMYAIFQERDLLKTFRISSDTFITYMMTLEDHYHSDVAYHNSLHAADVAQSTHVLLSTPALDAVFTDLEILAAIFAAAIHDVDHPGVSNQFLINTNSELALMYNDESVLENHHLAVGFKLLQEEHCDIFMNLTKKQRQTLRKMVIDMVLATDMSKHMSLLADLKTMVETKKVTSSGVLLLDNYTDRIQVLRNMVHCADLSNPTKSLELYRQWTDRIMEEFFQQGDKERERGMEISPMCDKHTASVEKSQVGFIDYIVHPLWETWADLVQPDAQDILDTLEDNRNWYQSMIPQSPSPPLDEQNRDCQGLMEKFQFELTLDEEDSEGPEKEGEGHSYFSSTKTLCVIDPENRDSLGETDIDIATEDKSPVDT
Lysosomal acid glucosylceramidase (Homo sapiens), sequence (P04062 whole entry, looked up): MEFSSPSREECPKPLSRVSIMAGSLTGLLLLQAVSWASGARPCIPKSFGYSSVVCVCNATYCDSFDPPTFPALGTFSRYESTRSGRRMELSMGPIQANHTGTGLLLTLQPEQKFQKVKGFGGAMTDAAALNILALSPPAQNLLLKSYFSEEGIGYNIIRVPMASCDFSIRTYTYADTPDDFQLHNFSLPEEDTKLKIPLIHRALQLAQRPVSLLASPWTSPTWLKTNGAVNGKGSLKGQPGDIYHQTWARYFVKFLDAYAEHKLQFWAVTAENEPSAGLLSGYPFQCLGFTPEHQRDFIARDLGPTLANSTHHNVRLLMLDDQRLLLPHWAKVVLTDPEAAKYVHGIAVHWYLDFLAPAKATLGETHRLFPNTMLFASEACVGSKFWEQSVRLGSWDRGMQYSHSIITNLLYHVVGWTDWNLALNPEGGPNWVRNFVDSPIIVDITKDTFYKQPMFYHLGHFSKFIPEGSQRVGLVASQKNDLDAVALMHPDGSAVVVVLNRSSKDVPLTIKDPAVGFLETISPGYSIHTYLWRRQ
Ubiquitin carboxyl-terminal hydrolase 1 (Homo sapiens), sequence (O94782 whole entry, looked up): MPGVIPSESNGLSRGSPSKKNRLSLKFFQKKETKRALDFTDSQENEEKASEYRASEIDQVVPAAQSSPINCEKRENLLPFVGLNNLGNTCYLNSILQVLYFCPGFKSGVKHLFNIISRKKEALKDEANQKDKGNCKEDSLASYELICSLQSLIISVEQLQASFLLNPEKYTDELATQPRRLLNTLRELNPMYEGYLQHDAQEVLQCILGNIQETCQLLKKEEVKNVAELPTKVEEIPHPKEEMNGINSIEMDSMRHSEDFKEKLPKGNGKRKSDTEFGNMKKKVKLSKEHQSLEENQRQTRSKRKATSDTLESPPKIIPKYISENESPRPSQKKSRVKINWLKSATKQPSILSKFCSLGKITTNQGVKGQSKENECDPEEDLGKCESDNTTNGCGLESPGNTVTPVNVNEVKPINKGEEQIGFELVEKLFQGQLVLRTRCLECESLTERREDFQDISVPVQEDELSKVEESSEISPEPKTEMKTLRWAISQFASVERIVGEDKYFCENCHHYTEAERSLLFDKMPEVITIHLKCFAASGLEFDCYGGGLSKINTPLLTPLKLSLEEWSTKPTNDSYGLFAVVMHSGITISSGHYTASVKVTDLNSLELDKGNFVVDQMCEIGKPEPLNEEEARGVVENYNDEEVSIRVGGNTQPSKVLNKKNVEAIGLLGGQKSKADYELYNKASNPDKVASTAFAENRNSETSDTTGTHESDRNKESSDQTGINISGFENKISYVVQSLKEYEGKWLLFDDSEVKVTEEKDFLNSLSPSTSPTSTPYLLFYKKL
Dual specificity protein kinase CLK4 (Homo sapiens), sequence (Q9HAZ1 whole entry, looked up): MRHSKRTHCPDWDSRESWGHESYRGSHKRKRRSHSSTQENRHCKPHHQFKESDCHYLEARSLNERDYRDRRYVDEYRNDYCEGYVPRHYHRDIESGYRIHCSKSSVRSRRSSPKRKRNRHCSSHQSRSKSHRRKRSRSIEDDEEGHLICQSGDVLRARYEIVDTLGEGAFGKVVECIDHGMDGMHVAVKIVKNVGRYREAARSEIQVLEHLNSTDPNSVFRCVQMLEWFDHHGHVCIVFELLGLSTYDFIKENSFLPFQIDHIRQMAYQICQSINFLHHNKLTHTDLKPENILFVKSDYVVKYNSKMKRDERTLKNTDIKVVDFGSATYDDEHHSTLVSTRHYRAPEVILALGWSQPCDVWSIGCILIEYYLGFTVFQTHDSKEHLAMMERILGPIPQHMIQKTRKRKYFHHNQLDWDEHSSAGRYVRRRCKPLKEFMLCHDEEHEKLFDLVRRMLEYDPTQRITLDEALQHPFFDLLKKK
Cytochrome P450 2C9 (Homo sapiens), sequence (P11712 whole entry, looked up): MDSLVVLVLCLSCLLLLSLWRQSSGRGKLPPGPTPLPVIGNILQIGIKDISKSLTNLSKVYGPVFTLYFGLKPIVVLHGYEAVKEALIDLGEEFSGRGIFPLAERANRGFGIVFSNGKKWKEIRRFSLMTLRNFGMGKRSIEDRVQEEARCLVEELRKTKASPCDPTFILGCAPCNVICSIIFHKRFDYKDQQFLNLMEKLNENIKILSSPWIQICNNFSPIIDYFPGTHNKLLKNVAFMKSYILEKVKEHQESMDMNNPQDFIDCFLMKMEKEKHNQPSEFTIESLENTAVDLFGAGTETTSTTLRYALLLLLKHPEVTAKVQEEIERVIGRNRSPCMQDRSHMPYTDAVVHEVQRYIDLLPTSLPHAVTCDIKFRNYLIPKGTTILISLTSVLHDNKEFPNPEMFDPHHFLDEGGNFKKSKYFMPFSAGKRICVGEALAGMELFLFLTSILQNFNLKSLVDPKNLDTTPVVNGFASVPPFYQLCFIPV

For `CN(C)c1nc(-c2ccccc2C(F)(F)F)nc2ccccc12`, the Potency in [1] is more than 11.4 µM; in [2], 0.251 µM (active); in [5], more than 46 µM; in assay [6], more than 46 µM. The activity change, negative = inhibition in [3] is 0.537%; in assay [9], 37.2% [at 2.29 µM]. Moreover, in assay [4], the activity, negative = inhibition is 7.02%. Moreover, the Potency entry in [7], in assay [8], in assay [10] and in assay [11] was “inactive” each time. The outcome in assay [12] was inactive.
`CN(C)C(=O)c1ccc(-c2ccc3ncnc(NCCN4CCOCC4)c3c2)cc1`: the figures for the Potency in assay [1] and in [6] were more than 11.4 µM and more than 46 µM, respectively. The activity change, negative = inhibition in assay [13] was -5.51%; in [3], 6.26%. Further, in assay [4], the activity, negative = inhibition was -17.4%. Further, the Potency result in assay [7], in assay [8], in assay [14], in [10] and in assay [11] was “inactive” throughout. The result in assay [12] was inactive.
For the compound `COCCNc1nc(-c2ccccc2C(F)(F)F)nc2ccccc12`, the activity change, negative = inhibition in [13] is -4.03%; in assay [3], 5.96%. For the same compound, the results for the Potency in assay [2], in [5] and in [6] were 1.26 µM (active), more than 46 µM and more than 46 µM, respectively. Besides, the activity, negative = inhibition in assay [4] is 15.8%. The Potency result in assay [7], in assay [14], in [10] and in assay [11] was “inactive” throughout. Further, the result in [12] was inactive.
Regarding `COc1ccc2[nH]cc(CCNc3ncncc3-c3ccc(C(=O)N(C)C)cc3)c2c1`, the results for the activity change, negative = inhibition in assay [13] and in assay [3] were -13.2% and 5.64%, respectively. Besides, the Potency in assay [2] is 20 µM (active); in assay [5] it was more than 46 µM; in assay [6] it was more than 46 µM; in [9], 0.398 µM (active). Besides, in assay [4], the activity, negative = inhibition is 4.62%. The Potency entry in [7], in assay [8], in [14], in [10] and in assay [11] was “inactive” throughout. For the same compound, in assay [15], the activation is 11.5%. The outcome in assay [12] was inactive.
Turning to `Cc1cnc(CNc2cc(-c3cccnc3)ncn2)cn1`, the activity change, negative = inhibition is -14.2% in assay [13] and -1.2% in [3]. Moreover, the Potency in assay [2] is 15.8 µM (active); in [5], more than 46 µM; in assay [6], more than 46 µM. Further, the activity, negative = inhibition in assay [4] is -0.57%. The Potency result in assay [7], in assay [8], in assay [14], in assay [10] and in assay [11] was “inactive” throughout. For the same compound, the outcome in assay [12] was inactive.
On to `COc1ccc(CNc2ccnc(-c3ccccc3Cl)n2)c(OC)c1`, for which the activity change, negative = inhibition was -21.2% in assay [13] and -26% in assay [3]. Moreover, the Potency in assay [2] is 5.01 µM (active); in assay [5] it was more than 46 µM; in assay [6] it was more than 46 µM; in assay [16], 3.16 µM (active); in [17] it was 1.26 µM (active). In addition, the activity, negative = inhibition in assay [4] was -16.2%. Besides, the Potency result in [7], in [8], in assay [14] and in assay [10] was “inactive” each time. For the same compound, the activation in assay [15] is -15.3%. Also, the result in [12] was inactive.
With `c1cncc(CNc2ccnc(-c3cccnc3)n2)c1`, the figures for the Potency in [1], in assay [5] and in [6] were more than 11.4 µM, more than 46 µM and more than 46 µM, respectively. Besides, the values for the activity change, negative = inhibition in assay [13] and in assay [3] were 8.01% and 10.2%, respectively. Further, the activity, negative = inhibition in [4] was 8.94%. Besides, the Potency result in assay [7], in assay [8], in assay [10] and in assay [11] was “inactive” throughout. For the same compound, the outcome in assay [12] was inactive.
